TMEM16A inh: inhibitors of mouse TMEM16A calcium-activated chloride channel. HEK293 TMEM16A/YFP iodide influx fluorescence, ionomycin. AID 588511. 310,000 compounds, 1.2% hits. Q8BHY3. normalized B-score (activity score, 25-100; higher = stronger inhibition) at 10 µM;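 active = ratio plate-corrected score three or more library SD toward inhibition, starting fluorescence score within five deviations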;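 also: score derived from kinetic fluorescence span divided by baseline fluorescence per well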
Target sequence (Q8BHY3 whole entry, looked up): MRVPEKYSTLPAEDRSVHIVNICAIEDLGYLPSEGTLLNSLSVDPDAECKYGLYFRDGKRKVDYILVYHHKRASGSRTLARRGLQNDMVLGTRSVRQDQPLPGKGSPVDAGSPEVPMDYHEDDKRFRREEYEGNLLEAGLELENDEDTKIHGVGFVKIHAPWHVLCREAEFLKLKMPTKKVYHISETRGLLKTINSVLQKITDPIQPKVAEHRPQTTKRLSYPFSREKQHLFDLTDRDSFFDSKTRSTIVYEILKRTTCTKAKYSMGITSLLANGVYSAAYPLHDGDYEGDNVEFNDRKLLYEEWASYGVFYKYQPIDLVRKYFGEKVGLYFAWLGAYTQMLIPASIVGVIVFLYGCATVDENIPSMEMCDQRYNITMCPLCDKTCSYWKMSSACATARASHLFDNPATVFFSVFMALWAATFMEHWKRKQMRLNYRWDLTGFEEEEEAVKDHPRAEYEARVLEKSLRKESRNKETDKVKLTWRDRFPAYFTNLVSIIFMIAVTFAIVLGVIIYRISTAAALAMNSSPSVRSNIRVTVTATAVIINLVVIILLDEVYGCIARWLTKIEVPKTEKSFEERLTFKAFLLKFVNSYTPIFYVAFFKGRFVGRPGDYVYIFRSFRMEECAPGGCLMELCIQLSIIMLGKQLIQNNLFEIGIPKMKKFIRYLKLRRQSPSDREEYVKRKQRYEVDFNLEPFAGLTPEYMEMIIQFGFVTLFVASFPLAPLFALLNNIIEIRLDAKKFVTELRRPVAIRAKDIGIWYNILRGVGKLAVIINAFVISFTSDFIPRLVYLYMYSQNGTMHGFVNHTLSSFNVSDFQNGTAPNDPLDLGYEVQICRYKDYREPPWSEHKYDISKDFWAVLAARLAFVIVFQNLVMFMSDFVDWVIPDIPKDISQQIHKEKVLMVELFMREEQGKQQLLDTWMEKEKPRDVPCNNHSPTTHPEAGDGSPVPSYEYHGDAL
NTR1 agonist: agonists of human neurotensin receptor NTR1; NTR1-U2OS beta-arrestin-GFP spot imaging, agonist mode; activation, % at 20 µM; P30989; 330,000 compounds, 0.17% hits;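 active = activation at or above 40% of the spot to cytoplasm intensity ratio, with at least 20 cells analyzed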;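 also: 0% = DMSO without peptide and 100% = 100 nM NTR1 peptide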
M1 PAM parental: M1 PAM counterscreen hit in parental CHO-K1 cells; 360,000 compounds, 0.02% hits; ATP EC20, Fluo-8 calcium fluorescence; 0% at ATP EC20, 100% at ATP max; activation, % at 3 µM; AID 602247;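 active = activation above the run cutoff, the mean activation of all test compounds plus 3 SD, cut at about 40% in these data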;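 also: peak over basal fluorescence ratio in a 140 s read after ATP addition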
CHO-K1 Ca antag: counter-screen for M1 antagonists: effect in parental CHO-K1 cells; 360,000 compounds, 0.6% hits; inhibition, % at 3 µM; AID 602250; ATP-induced calcium, Fluo-8 fluorescence;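 active = inhibition above a per-plate cutoff, the plate's mean sample inhibition plus 3 SD, cut at about 24% in these data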;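 also: 0% = DMSO plus EC80 ATP and 100% = DMSO alone without ATP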
TMEM16A act: mouse TMEM16A channel activation, primary screen; Q8BHY3; B-score at 10 µM; HEK293 TMEM16A/YFP-H148Q/I152L, iodide quench fluorescence; stronger effect = lower value; AID 623877; 340,000 compounds, 0.3% hits;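 active = fluorescence-ratio B-score plate-corrected deviation score at least 3 library SD below zero, with starting fluorescence score within 5 deviations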;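 also: channel opened by trigger with iodide after compound preincubation; score built on the fluorescence ratio of max minus min over baseline; more negative score means more quench and so TMEM16A activation or potentiation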
CHO-K1 Ca ag: M1 agonist counterscreen hit in parental CHO-K1 cells; Fluo-8 calcium fluorescence; scaled to maximal ATP response, vehicle zero; activation, % at 3 µM; 360,000 compounds, 0.48% hits; AID 602248; in the data active = activation above about 15%;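 also: untransfected CHO-K1 host cells lacking M1 receptor as counterscreen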
Numbers without * were called inactive. Shown are actives, neighbours in structure and some others; about 2.2% of the full set was active somewhere.

What do the screens show for `C=CCn1c(O)c(C(CC)=NCc2cccnc2)c(=O)[nH]c1=O`?
TMEM16A inh: inactive; NTR1 agonist: 2; M1 PAM parental: -5; CHO-K1 Ca antag: 25*; TMEM16A act: inactive; CHO-K1 Ca ag: 0

What do the screens show for `Cc1ccc(NC(=O)CN2C(=O)S/C(=C/c3ccc(-c4cc(C(=O)O)ccc4C)o3)C2=O)cc1C`?
TMEM16A inh: 100*; NTR1 agonist: 0; M1 PAM parental: 20; CHO-K1 Ca antag: -6; TMEM16A act: inactive; CHO-K1 Ca ag: 0

How did N#CCSc1nnc(-c2sc3ccccc3c2Cl)o1 do in these assays?
TMEM16A inh: inactive; NTR1 agonist: 0; M1 PAM parental: 25; CHO-K1 Ca antag: -9; TMEM16A act: inactive; CHO-K1 Ca ag: 2

Results for O=C(Nc1nnc(CCN2CCCCC2)s1)c1ccccc1 ?
TMEM16A inh: inactive; NTR1 agonist: 0; M1 PAM parental: 8; CHO-K1 Ca antag: -5; TMEM16A act: inactive; CHO-K1 Ca ag: 0

How did O=C(NCc1ccc(F)cc1F)[C@@H]1CCCN1C(=O)[C@@H]1CCCN1C(=O)c1cccc2ccccc12 do in these assays?
M1 PAM parental: 2; CHO-K1 Ca antag: -5; CHO-K1 Ca ag: 1

What do the screens show for `Cc1ccc(S(=O)(=O)N2CCN(c3ncnc4scc(-c5ccc(F)cc5)c34)CC2)cc1`?
TMEM16A inh: inactive; NTR1 agonist: 12; M1 PAM parental: 20; CHO-K1 Ca antag: -11; TMEM16A act: inactive; CHO-K1 Ca ag: 1

What do the screens show for `CCOc1ccc(-n2ccc(=O)c(C(=O)Nc3ccc(S(=O)(=O)Nc4nccs4)cc3)n2)cc1`?
TMEM16A inh: inactive; NTR1 agonist: 0; M1 PAM parental: -16; CHO-K1 Ca antag: -8; TMEM16A act: -23*; CHO-K1 Ca ag: 0

How did O=C(CN1CCOCC1)Nc1cccc(C(=O)Nc2cccc(C(F)(F)F)c2)c1 do in these assays?
TMEM16A inh: inactive; NTR1 agonist: 1; M1 PAM parental: 6; CHO-K1 Ca antag: 0; TMEM16A act: inactive; CHO-K1 Ca ag: 1

Results for CC1CCN(CC(=O)Nc2ccc(S(=O)(=O)N3CCCC(C)C3)cc2)CC1 (stereo not given) ?
TMEM16A inh: inactive; NTR1 agonist: 1; M1 PAM parental: 11; CHO-K1 Ca antag: -2; TMEM16A act: inactive; CHO-K1 Ca ag: 18*

Results for CCCCCCn1c(CN2CCC(C)CC2)nc2c1c(=O)n(C)c(=O)n2C ?
TMEM16A inh: inactive; NTR1 agonist: -1; M1 PAM parental: 17; CHO-K1 Ca antag: -14; TMEM16A act: inactive; CHO-K1 Ca ag: 1

How did CCCN1CCc2c(sc(NC(=S)NC(=O)c3ccccc3)c2C#N)C1 do in these assays?
TMEM16A inh: inactive; NTR1 agonist: -1; M1 PAM parental: -1; CHO-K1 Ca antag: 16; TMEM16A act: -5.4*; CHO-K1 Ca ag: 46*

Results for O=C(c1cccnc1)N(Cc1ccccc1)C(c1ccccc1)c1nc2ccccc2[nH]1 (stereo not given) ?
M1 PAM parental: 13; CHO-K1 Ca antag: 3; CHO-K1 Ca ag: 4

Results for Cc1ccccc1N/N=C/c1sc(=O)n(Cc2cccc(C(=O)O)c2)c1Cl ?
TMEM16A inh: 25*; NTR1 agonist: 5; M1 PAM parental: -7; CHO-K1 Ca antag: -7; TMEM16A act: inactive; CHO-K1 Ca ag: 0

Results for O=C1NC[C@@H](CCCCN2C[C@H](Cc3ccccc3)N(CCc3ccccc3)C(=O)C2=O)N(CCc2ccccc2)C1=O ?
M1 PAM parental: -9; CHO-K1 Ca antag: -14; CHO-K1 Ca ag: 0

What do the screens show for `Cc1[nH]n(C(N)=S)c(=O)c1N=Nc1cccc([N+](=O)[O-])c1C`?
TMEM16A inh: 25*; NTR1 agonist: 2; M1 PAM parental: -3; CHO-K1 Ca antag: 10; TMEM16A act: inactive; CHO-K1 Ca ag: 26*

How did COc1ccc(NC(=O)CSCC(=O)N(C)Cc2cccc(OC)c2OC)cc1 do in these assays?
TMEM16A inh: inactive; NTR1 agonist: 1; M1 PAM parental: -33; CHO-K1 Ca antag: 26*; TMEM16A act: inactive; CHO-K1 Ca ag: 0

What do the screens show for `CC(=O)c1ccc(-n2c(-c3cc(-c4ccco4)[nH]n3)n[nH]c2=S)cc1`?
TMEM16A inh: inactive; NTR1 agonist: -1; M1 PAM parental: -5; CHO-K1 Ca antag: 9; TMEM16A act: -12*; CHO-K1 Ca ag: 0

What do the screens show for `CC1CCN(C(=O)c2cc(N3C(=O)C4C5CCC(C5)C4C3=O)ccc2Cl)CC1` (stereo not given)?
TMEM16A inh: inactive; NTR1 agonist: 3

Screens from PubChem BioAssay.
